# Measured values from PubChem BioAssay (Tox21).
# Records with an inconclusive call do not appear. A call without a number means that no potency is given here. Unmarked numbers belong to inactive results. Calls of active or inactive are those of the source. Calls come from the whole dose curve; as a rule, active = well fitted cell-killing curve with a large enough effect in the repeat runs; inconclusive = weak or mixed curves, or effect the other way; inactive = flat fitted curve, though single readings scatter.
# What was measured:
# [1] = cAMP Responsive Elements (CRE) small molecule antagonists, cell-based qHTS assay: qHTS cell viability counter screen (AID 2060913); note: nearly all actives have a fitted effect of over 40% in size
# Procedure, shortened: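 Viability of NKH477-stimulated (0.25 uM final) CRE-bla HEK293T cells is measured by CellTiter-Glo luminescence following 3 hrs compound exposure at 37 C.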
# [2] = cAMP Responsive Elements (CRE) small molecule agonists, cell-based qHTS assay: qHTS cell viability counter screen (AID 2060914);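 note: viability read after 3 h of compound exposure; nearly all actives have a fitted effect of over 50% in size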
# Procedure, shortened: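 HEK 293T CRE-bla; DMEM + 10% dialyzed FBS, 25 mM HEPES; 18 h pre-incubation; compound 3 h, 37 °C/5% CO2; CellTiter-Glo added after reporter read; luminescence after 30 min RT.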
# Potency is the fitted concentration of half-maximal effect.
SMILES,Potency [1],Potency [2],"viability change, negative = cytotoxic [1]","activity change, negative = cytotoxicity [2]"
CC1(C)CC(=O)CC(C)(C)N1,inactive,inactive,,
O=C1c2ccccc2C(=O)N1CO,inactive,inactive,,
CCCCCCCCCCCC(=O)N(C)CC(=O)O,,,1.91% [at 8.39 µM],0.181% [at 8.39 µM]
CCCCc1cc2ccccc2c(OCCN(C)C)n1,inactive,inactive,,
CC(C)[C@H](N)C(=O)OCCOCn1cnc2c(=O)[nH]c(N)nc21,inactive,inactive,,
CCN(CC)CCNC(=O)c1ccc(N)cc1,inactive,inactive,,
CC1(C)O[C@@H]2C[C@H]3[C@@H]4CCC5=CC(=O)CC[C@]5(C)[C@@]4(F)[C@@H](O)C[C@]3(C)[C@]2(C(=O)CCl)O1,inactive,inactive,,
CS(=O)(=O)CCNCc1ccc(-c2ccc3ncnc(Nc4ccc(OCc5cccc(F)c5)c(Cl)c4)c3c2)o1,inactive,inactive,,
CCCC(=O)OCc1ccccc1,inactive,inactive,,
CC1(C)O[C@@H]2C[C@H]3[C@@H]4CCC5=CC(=O)C=C[C@]5(C)[C@@]4(F)[C@@H](O)C[C@]3(C)[C@]2(C(=O)CO)O1,inactive,inactive,,
CC(C)(C(=O)O)c1ccc(C(O)CCCN2CCC(C(O)(c3ccccc3)c3ccccc3)CC2)cc1 (stereo not given),inactive,inactive,,
O=C(NS(=O)(=O)/C=C/c1ccccc1)c1ccc(F)cc1Cl,inactive,inactive,,
CN1C(C(=O)Nc2ccccn2)=C(O)c2sccc2S1(=O)=O,inactive,inactive,,
CC(C)(C)c1ccc(CCC=O)cc1,inactive,inactive,,
Nc1nnnn1-c1ccccc1,inactive,inactive,,
Cc1c(N(C)C)c(=O)n(-c2ccccc2)n1C,inactive,inactive,,
C=C(C)C(=O)NCCC[N+](C)(C)C,inactive,inactive,,
CCCC(=O)OCCC(C)C,inactive,inactive,,
CCCCOCCOC(=O)CCCCCCCCC(=O)OCCOCCCC,inactive,inactive,,
COc1ccc(OC)cc1,inactive,inactive,,
[O]=[Mo](=[O])=[O],,,13.7% [at 18.9 µM],-14.6% [at 18.9 µM]
CC(=O)OC[C@H]1O[C@@H](OC(C)=O)[C@H](OC(C)=O)[C@@H]1OC(C)=O,inactive,inactive,,

SMILES,Potency [1],Potency [2],"viability change, negative = cytotoxic [1]","activity change, negative = cytotoxicity [2]"
CC(C)c1ccccc1N,inactive,inactive,,
CC(C)(C)c1cc(CCC(=O)NCCCCCCNC(=O)CCc2cc(C(C)(C)C)c(O)c(C(C)(C)C)c2)cc(C(C)(C)C)c1O,inactive,inactive,,
CC(C)=CCCC(C)CC(=O)O (stereo not given),inactive,inactive,,
Cc1ccccc1OCC1CO1 (stereo not given),inactive,inactive,,
CCCCCCC(CO)CCCC (stereo not given),inactive,inactive,,
CCCCCCCCCOS(=O)(=O)O,inactive,inactive,,
CCN=C1C=CC(=C(c2ccc(N(CC)CC)cc2)c2ccc(N(CC)CC)cc2)c2ccccc21,48.3 µM (active),30.5 µM (active),,
NS(=O)(=O)c1cc(C2(O)NC(=O)c3ccccc32)ccc1Cl (stereo not given),inactive,inactive,,
CC(C)(O)C(=O)O,inactive,inactive,,
CN1C(C(=O)Nc2ccccn2)=C(O)c2ccccc2S1(=O)=O,inactive,inactive,,
CCC(O)OCCCOC (stereo not given),inactive,inactive,,
CC/C=C\C/C=C\C/C=C\CCCCCCCC(=O)O,inactive,inactive,,
O=c1[nH]c2ccc(Cl)cc2o1,inactive,inactive,,
O=C1c2ccccc2C(=O)C1c1ccc2cc(S(=O)(=O)O)cc(S(=O)(=O)O)c2n1,inactive,inactive,,
Cc1c(Cl)c(=O)oc2cc(O)ccc12,inactive,inactive,,
Cc1cccc(C)n1,inactive,inactive,,
CCCCCCCCCC,inactive,inactive,,
CC(C)CCCC(=O)O,inactive,inactive,,
CC(=O)NCCCCCC(=O)O,inactive,inactive,,
CC(N)CN (stereo not given),inactive,inactive,,
COc1ccc(/C=C/c2cc(OC)cc(=O)o2)cc1,inactive,inactive,,
c1ccc2ccccc2c1,inactive,inactive,,

SMILES,Potency [1],Potency [2],"viability change, negative = cytotoxic [1]","activity change, negative = cytotoxicity [2]"
CCCN1C[C@H](CSC)C[C@@H]2c3cccc4[nH]cc(c34)C[C@H]21,inactive,inactive,,
C=C(C)C(=O)OCCCCCCCCCCCC,inactive,inactive,,
C/C=C1/CC2C=CC1C2 (stereo not given),inactive,inactive,,
CC(S)C(=O)NCC(=O)O (stereo not given),inactive,inactive,,
CCCOC(=O)c1ccccc1,inactive,inactive,,
CN1CCN(CC(=O)N2c3ccccc3C(=O)Nc3cccnc32)CC1,,,8.13% [at 8.39 µM],0.984% [at 8.39 µM]
C[C@@H]1C[C@H]2O[C@@]3(O[C@@H]2C(C)(C)O)[C@H](O)[C@@]2(C)[C@@H]4CC[C@H]5C(C)(C)[C@@H](O[C@@H]6OC[C@@H](O)[C@H](O)[C@H]6O)CC[C@@]56C[C@@]46CC[C@]2(C)[C@@H]13,inactive,inactive,,
C[C@]12CC[C@@H]3c4ccc(O)cc4CC[C@H]3[C@@H]1CC[C@@H]2OC(=O)CCC1CCCC1,inactive,inactive,,
O=[N+]([O-])c1ccccc1C(F)(F)F,inactive,inactive,,
CC(C)Nc1nc(N)nc(Cl)n1,inactive,inactive,,
Cc1c(C(=O)O)cccc1[N+](=O)[O-],inactive,inactive,,
Brc1ccccc1-c1ccccc1,inactive,inactive,,
CCOC(=O)N1CCC(=C2c3ccc(Cl)cc3CCc3cccnc32)CC1,inactive,inactive,,
CC(C)CCC(=O)CCC(C)C,inactive,inactive,,
COc1cccc(OC)c1O,inactive,inactive,,
CO[C@H]1O[C@H](CO)[C@@H](O)[C@H](O)[C@H]1O,inactive,inactive,,
CC(=O)O[C@@H]1CC2CCC1(C)C2(C)C (stereo not given in full),inactive,inactive,,
Cc1cc(O)c2c(c1)C(=O)c1cccc(O)c1C2=O,inactive,inactive,,
Cc1cccc([N+](=O)[O-])c1C(=O)O,inactive,inactive,,
CCOCCOCC,inactive,inactive,,
O=C(N/N=C/c1ccccc1O)c1ccncc1,inactive,inactive,,
CC(=O)OC1CCC(C(C)(C)C)CC1 (stereo not given),inactive,inactive,,

SMILES,Potency [1],Potency [2],"viability change, negative = cytotoxic [1]","activity change, negative = cytotoxicity [2]"
CC1=CCC(C(C)(C)O)CC1 (stereo not given),inactive,inactive,,
NC(=O)NO,inactive,inactive,,
CCCCN1CCCC[C@H]1C(=O)Nc1c(C)cccc1C,inactive,inactive,,
COc1cc2nc(N3CCN(C(=O)c4ccco4)CC3)nc(N)c2cc1OC,,,3.29% [at 18.9 µM],4.06% [at 18.9 µM]
NCCN1CCNCC1,inactive,inactive,,
O=S(=O)(O)SSS(=O)(=O)O,inactive,inactive,,
CCCCCCCCCCn1cc[n+](CCCCCCCCCC)c1C,24.4 µM (active),48.6 µM (active),,
Nc1ccc(S(=O)(=O)c2ccc(N)cc2)cc1,inactive,inactive,,
N=C(N)S(=O)O,inactive,inactive,,
O=C1C(CCS(=O)c2ccccc2)C(=O)N(c2ccccc2)N1c1ccccc1 (stereo not given),inactive,inactive,,
CC(C)OC(=O)c1cc2c(OCC(O)CNC(C)(C)C)cccc2[nH]1 (stereo not given),inactive,inactive,,
CN(C)CCOC1=Cc2ccccc2Sc2ccc(Cl)cc21,inactive,inactive,,
Cn1c(=O)[nH]c2ncn(C)c2c1=O,inactive,inactive,,
COc1cc(C(=O)NS(=O)(=O)c2ccccc2C)ccc1Cc1cn(C)c2ccc(NC(=O)OC3CCCC3)cc12,inactive,inactive,,
N=c1nc(N2CCCCC2)cc(N)n1O,inactive,inactive,,
CC1=Nc2ccc3ccccc3c2C1(C)C,inactive,inactive,,
C1COCO1,inactive,inactive,,
CC(=O)CC(C)(C)C1CCCCC1,inactive,inactive,,
FC1(F)C(F)(F)C(F)(F)C2(F)C(F)(F)C(F)(F)C(F)(F)C(F)(F)C2(F)C1(F)F (stereo not given),inactive,inactive,,
C=CC(=O)OCCCCCC,inactive,inactive,,
CCCCCCCCCCCCS,inactive,inactive,,
CCCCC(CC)COC(=O)C(C#N)=C(c1ccccc1)c1ccccc1 (stereo not given),inactive,inactive,,

SMILES,Potency [1],Potency [2],"viability change, negative = cytotoxic [1]","activity change, negative = cytotoxicity [2]"
COC(=O)C1=C(C)NC(C)=C(C(=O)OC(C)(C)CN(C)CCC(c2ccccc2)c2ccccc2)C1c1cccc([N+](=O)[O-])c1 (stereo not given),inactive,inactive,,
O=C(O)CCS,inactive,inactive,,
Cc1ccccc1N1CCN(CCc2nnc3n2CCCC3)CC1,inactive,inactive,,
CC(=O)OC/C=C(\C)CC/C=C(\C)CCC=C(C)C,inactive,inactive,,
O=C(O)c1cccc(Cl)c1Cl,inactive,inactive,,
CC[C@H](NC(=O)c1cc(F)ccc1NS(=O)(=O)c1cccc2cccnc12)c1ccccc1,inactive,inactive,,
Cc1nc(-c2ccc(OCC(C)C)c(C#N)c2)sc1C(=O)O,inactive,inactive,,
CN[C@@H]1[C@H](O)[C@H](NC)[C@H]2O[C@@]3(O)C(=O)C[C@@H](C)O[C@H]3O[C@@H]2[C@H]1O,inactive,inactive,,
O=C(O)c1ccccc1-n1cc(C(=O)O)c(=O)c2cc(Nc3c(F)cc(F)cc3Cl)c(Cl)cc21,inactive,inactive,,
Cc1cc(C)cc([N+](=O)[O-])c1,inactive,inactive,,
CC(C)CC(C)(C)C,inactive,inactive,,
CN=C(NC#N)Nc1ccc(C2=NNC(=O)CC2C)cc1 (stereo not given),inactive,inactive,,
CC(Cl)C(Cl)Cl (stereo not given),inactive,inactive,,
O=Nc1ccc(Nc2ccccc2)cc1,inactive,inactive,,
Nc1c(Cl)cc(Cl)cc1Cl,inactive,inactive,,
O=C(O)CCC(=O)c1ccc(-c2ccccc2)cc1,inactive,inactive,,
CC(=O)OCc1ccccc1,inactive,inactive,,
O=S(=O)(O)c1ccc(O)cc1,inactive,inactive,,
CCN(CC)c1ccc(C=O)cc1,inactive,inactive,,
CC[N+](CC)(CC)CCOC(=O)C(C1CCCC1)C1CCCC1,inactive,inactive,,
Nc1cc(S(=O)(=O)O)cc2cc(S(=O)(=O)O)cc(O)c12,inactive,inactive,,
O=C(O)COc1ccc2ccccc2c1,inactive,inactive,,
